Measured values as given in PubChem BioAssay AID1159580 (chemical genetic matrix, 2015).
About 2,000 (36%) of roughly 5,500 compounds were called active. Roughly 18% stayed inconclusive and do not appear here. No stated cut-off is given here; in the data, active means normalized growth mostly below about 0.91 (no sharp cut-off); inconclusive means no clear call, values can overlap the other calls; inactive means mostly above about 0.92. Some of the results follow.

Assay: chemical genetic growth profiling, strain panel (AID 1159580);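 further: tested at 20 µM; growth read once vehicle control cultures reached saturation at 30 °C; 1 = growth at the plate median or of vehicle wells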
Conditions: growth OD

Measured: normalized growth

C=Cc1c2[nH]c(c1C)C=c1[nH]c(c(C)c1C=C)=CC1N=C(C=c3[nH]c(c(C)c3CCC(=O)O)=C2)C(CCC(=O)O)=C1C (configuration not stated)
active: S. cerevisiae deletion strains, locus YKL009W, strain mrt4, stronger effect = lower value 0.791 | S. cerevisiae deletion strains, locus YKL085W, strain MDH1 (second series), stronger effect = lower value 1.19 [resistant] | S. cerevisiae deletion strains, locus YKL085W, strain MDH1, stronger effect = lower value 1.19 [resistant] | S. cerevisiae deletion strains, locus YNL071W, strain lat1, stronger effect = lower value 0.881
inactive: S. cerevisiae deletion strains, locus YJR075W, strain HOC1, stronger effect = lower value 0.947 | S. cerevisiae deletion strains, locus YKL068W, stronger effect = lower value 1.06 | S. cerevisiae deletion strains, locus YKL160W, strain elf1, stronger effect = lower value 0.963 | S. cerevisiae deletion strains, locus YKL190W, strain CNB1, stronger effect = lower value 0.99 | S. cerevisiae deletion strains, locus YKR001C, strain vps1, stronger effect = lower value 0.953 | S. cerevisiae deletion strains, locus YKR026C, strain gcn3, stronger effect = lower value 1.06 | S. cerevisiae deletion strains, locus YKR091W, strain srl3, stronger effect = lower value 1 | S. cerevisiae deletion strains, locus YLL001W, strain dnm1, stronger effect = lower value 1.02 | S. cerevisiae deletion strains, locus YLL026W, stronger effect = lower value 1.02 | S. cerevisiae deletion strains, locus YLL041C, strain sdh2, stronger effect = lower value 1.02 | S. cerevisiae deletion strains, locus YLR027C, strain aat2, stronger effect = lower value 1 | S. cerevisiae deletion strains, locus YLR039C, strain RIC1, stronger effect = lower value 0.996 | S. cerevisiae deletion strains, locus YLR058C, strain SHM2, stronger effect = lower value 0.976 | S. cerevisiae deletion strains, locus YLR102C, strain apc9, stronger effect = lower value 0.992 | S. cerevisiae deletion strains, locus YLR113W, strain HOG1, stronger effect = lower value 1.05 | S. cerevisiae deletion strains, locus YLR221C, strain rsa3, stronger effect = lower value 0.975 | S. cerevisiae deletion strains, locus YLR258W, strain gsy2, stronger effect = lower value 1.02 | S. cerevisiae deletion strains, locus YLR262C, strain YPT6 (second series), stronger effect = lower value 1.07 | S. cerevisiae deletion strains, locus YLR262C, strain YPT6, stronger effect = lower value 0.976 | S. cerevisiae deletion strains, locus YLR268W, strain sec22, stronger effect = lower value 1.06 | S. cerevisiae deletion strains, locus YLR320W, strain mms22, stronger effect = lower value 0.996 | S. cerevisiae deletion strains, locus YLR330W, strain CHS5, stronger effect = lower value 0.99 | S. cerevisiae deletion strains, locus YLR342W, strain FKS1 (second series), stronger effect = lower value 0.993 | S. cerevisiae deletion strains, locus YLR342W, strain FKS1, stronger effect = lower value 1.03 | S. cerevisiae deletion strains, locus YLR357W, strain rsc2, stronger effect = lower value 1.05 | S. cerevisiae deletion strains, locus YLR370C, strain arc18, stronger effect = lower value 0.999 | S. cerevisiae deletion strains, locus YLR371W, strain rom2, stronger effect = lower value 0.949 | S. cerevisiae deletion strains, locus YLR384C, strain iki3, stronger effect = lower value 1.04 | S. cerevisiae deletion strains, locus YLR418C, strain cdc73, stronger effect = lower value 0.885 | S. cerevisiae deletion strains, locus YML016C, strain PPZ1, stronger effect = lower value 0.979 | S. cerevisiae deletion strains, locus YML032C, strain rad52, stronger effect = lower value 1.01 | S. cerevisiae deletion strains, locus YML120C, strain ndi1, stronger effect = lower value 1.01 | S. cerevisiae deletion strains, locus YML124C, strain tub3, stronger effect = lower value 0.987 | S. cerevisiae deletion strains, locus YMR058W, strain fet3, stronger effect = lower value 0.912 | S. cerevisiae deletion strains, locus YMR078C, strain ctf18, stronger effect = lower value 0.993 | S. cerevisiae deletion strains, locus YMR125W, strain sto1, stronger effect = lower value 1.06 | S. cerevisiae deletion strains, locus YMR129W, stronger effect = lower value 1.06 | S. cerevisiae deletion strains, locus YMR205C, strain PFK2, stronger effect = lower value 1.02 | S. cerevisiae deletion strains, locus YMR223W, strain ubp8, stronger effect = lower value 0.972 | S. cerevisiae deletion strains, locus YMR231W, strain pep5, stronger effect = lower value 1.02 | S. cerevisiae deletion strains, locus YMR263W, strain SAP30, stronger effect = lower value 0.982 | S. cerevisiae deletion strains, locus YMR307W, strain GAS1, stronger effect = lower value 0.909 | S. cerevisiae deletion strains, locus YNL067W, strain RPL9B, stronger effect = lower value 1 | S. cerevisiae deletion strains, locus YNL128W, strain TEP1, stronger effect = lower value 0.975 | S. cerevisiae deletion strains, locus YNL153C, strain GIM3, stronger effect = lower value 1 | S. cerevisiae deletion strains, locus YNL183C, strain NPR1, stronger effect = lower value 1.01 | S. cerevisiae deletion strains, locus YNL209W, strain ssb2, stronger effect = lower value 1.02 | S. cerevisiae deletion strains, locus YNL233W, strain BNI4, stronger effect = lower value 1.01 | S. cerevisiae deletion strains, locus YNL248C, strain rpa49, stronger effect = lower value 0.987 | S. cerevisiae deletion strains, locus YNL250W, strain rad50, stronger effect = lower value 1.02 | S. cerevisiae deletion strains, locus YNL271C, strain bni1, stronger effect = lower value 1.02 | S. cerevisiae deletion strains, locus YNL298W, strain CLA4, stronger effect = lower value 1 | S. cerevisiae deletion strains, locus YNL307C, strain MCK1, stronger effect = lower value 0.966 | S. cerevisiae deletion strains, locus YNL322C, strain KRE1 (second series), stronger effect = lower value 1.03 | S. cerevisiae deletion strains, locus YNL322C, strain KRE1, stronger effect = lower value 0.989 | S. cerevisiae deletion strains, locus YNR049C, strain mso1, stronger effect = lower value 1.01 | S. cerevisiae deletion strains, locus YNR052C, strain pop2, stronger effect = lower value 1 | S. cerevisiae deletion strains, locus YOL006C, strain TOP1, stronger effect = lower value 0.997 | S. cerevisiae deletion strains, locus YOL012C, strain htz1 0.933 | S. cerevisiae deletion strains, locus YOL147C, strain pex11, stronger effect = lower value 0.996 | S. cerevisiae deletion strains, locus YOR001W, strain rrp6, stronger effect = lower value 1.03 | S. cerevisiae deletion strains, locus YOR061W, strain CKA2, stronger effect = lower value 0.98 | S. cerevisiae deletion strains, locus YOR069W, strain VPS5, stronger effect = lower value 0.95 | S. cerevisiae deletion strains, locus YOR070C, strain gyp1, stronger effect = lower value 0.98 | S. cerevisiae deletion strains, locus YOR080W, strain dia2, stronger effect = lower value 1.01 | S. cerevisiae deletion strains, locus YOR083W, strain WHI5, stronger effect = lower value 0.951 | S. cerevisiae deletion strains, locus YOR106W, strain vam3, stronger effect = lower value 0.951 | S. cerevisiae deletion strains, locus YOR136W, strain idh2, stronger effect = lower value 0.982 | S. cerevisiae deletion strains, locus YOR144C, strain elg1, stronger effect = lower value 0.996 | S. cerevisiae deletion strains, locus YOR184W, strain ser1, stronger effect = lower value 0.964 | S. cerevisiae deletion strains, locus YOR231W, strain MKK1, stronger effect = lower value 1.05 | S. cerevisiae deletion strains, locus YOR265W, strain rbl2, stronger effect = lower value 1.01 | S. cerevisiae deletion strains, locus YOR270C, strain vph1, stronger effect = lower value 0.874 | S. cerevisiae deletion strains, locus YOR290C, strain snf2, stronger effect = lower value 0.997 | S. cerevisiae deletion strains, locus YOR316C, strain cot1, stronger effect = lower value 0.99 | S. cerevisiae deletion strains, locus YPL051W, strain arl3, stronger effect = lower value 0.949 | S. cerevisiae deletion strains, locus YPL055C, strain LGE1, stronger effect = lower value 0.903 | S. cerevisiae deletion strains, locus YPL078C, strain atp4, stronger effect = lower value 0.984 | S. cerevisiae deletion strains, locus YPL106C, strain sse1, stronger effect = lower value 0.982 | S. cerevisiae deletion strains, locus YPL240C, strain hsp82, stronger effect = lower value 0.994 | S. cerevisiae deletion strains, locus YPL241C, strain CIN2, stronger effect = lower value 0.994 | S. cerevisiae deletion strains, locus YPL256C, strain CLN2, stronger effect = lower value 1.1 | S. cerevisiae deletion strains, locus YPR119W, strain clb2, stronger effect = lower value 0.994 | S. cerevisiae deletion strains, locus YPR141C, strain kar3, stronger effect = lower value 1.01 | S. cerevisiae deletion strains, locus YPR163C, strain tif3, stronger effect = lower value 1 | S. cerevisiae deletion strains, locus YPR167C, strain met16, stronger effect = lower value 1 | S. cerevisiae deletion strains, strain wtn01, stronger effect = lower value 0.996 | S. cerevisiae strains, strain wild type, stronger effect = lower value 0.972
